The text below walks through data of the supplement of paper PMC5499739.

Over roughly 16,000 sequences, “Z-score” has its median near -0.37; the highest 2% begin near 3.2. This excerpt belongs to a sample that is enriched for the highest values.

This assay has as its system RBM10 RRM1-ZnF (GST-tagged construct). Nature of the assay: RNAcompete 7-mer binding Z-score; higher = stronger binding preference. The procedure: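 RNAcompete: 20 pmol GST-tagged RBM10 RNA-binding constructs were incubated with a designed RNA pool of about 241,000 sequences up to 41 nt (1.5 nmol) on glutathione beads for 30 min at 4 °C and washed. Bound RNAs were identified by microarray hybridisation. Each RNA 7-mer is scored by a one-sided Z-score of its enrichment, computed over probes that contain the 7-mer within longer pool sequences.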
AUGGGAC: the “RNAcompete 7-mer binding Z-score” value was 2.09.
For the sequence CCGUGCC, the “RNAcompete 7-mer binding Z-score” value came out at -0.532.
Under UAUGGGC stands 1.47; under CGGUUGA, 1.01; under ACUACUA, -0.402.
Regarding UGUAGGA, the “RNAcompete 7-mer binding Z-score” value is 1.7.
Under CCGGAGC stands 0.0625; under UGGGGGC, 3.07.
As for CGACCUG, the “RNAcompete 7-mer binding Z-score” value was -0.571.
Take GUGGAAA: the “RNAcompete 7-mer binding Z-score” value was 2.63.
In the case of GGGGAAG, the “RNAcompete 7-mer binding Z-score” value was determined as 4.31.
Turning to CAGGGGG, the “RNAcompete 7-mer binding Z-score” value was determined as 2.94.
As to AAAGUCC, the “RNAcompete 7-mer binding Z-score” value was -0.561.
For GUAAGGG, the “RNAcompete 7-mer binding Z-score” value is 3.85.
Under CGUUCUA stands -0.811.
For the sequence UUUGGGG, the “RNAcompete 7-mer binding Z-score” value is 2.72.
Consider UGGGGCU, for which the “RNAcompete 7-mer binding Z-score” value was 2.3.
Under GGAAUGU stands 1.94.
In the case of GGCCUAU, the “RNAcompete 7-mer binding Z-score” value is -0.565.
On to CACGCAA, for which the “RNAcompete 7-mer binding Z-score” value is -0.464.
In the case of CCGUUCC, the “RNAcompete 7-mer binding Z-score” value was found to be -0.967.
For the sequence GUGUUUA, the “RNAcompete 7-mer binding Z-score” value was 0.27.
Under GUGGGGC stands 3.52.
With AGAGAAG, the “RNAcompete 7-mer binding Z-score” value turned out to be 1.63.
Under AACCGGC stands -0.6.
On to AGAGCGG, for which the “RNAcompete 7-mer binding Z-score” value was 1.43.
Take AUCUAAA: the “RNAcompete 7-mer binding Z-score” value is -0.451.
As to GUGUGUC, the “RNAcompete 7-mer binding Z-score” value was found to be 0.137.
Turning to AGGGGAA, the “RNAcompete 7-mer binding Z-score” value worked out at 3.57.
For AUAAGGG, the “RNAcompete 7-mer binding Z-score” value worked out at 3.77.
As to CGCGGGG, the “RNAcompete 7-mer binding Z-score” value is 2.15.
With GGAGGUU, the “RNAcompete 7-mer binding Z-score” value was found to be 2.51.
With UCCAUUA, the “RNAcompete 7-mer binding Z-score” value was -0.75.
For the sequence GUGGUAG, the “RNAcompete 7-mer binding Z-score” value is 2.2.
Consider GGUAGGA, for which the “RNAcompete 7-mer binding Z-score” value stood at 3.4.
For the sequence AAACACC, the “RNAcompete 7-mer binding Z-score” value was -0.6.
Regarding GAAGGUU, the “RNAcompete 7-mer binding Z-score” value is 2.87.
AAAGGGC: the “RNAcompete 7-mer binding Z-score” value is 2.62.
GUAGUCA: the “RNAcompete 7-mer binding Z-score” value is 0.157.
In the case of GCGGGUU, the “RNAcompete 7-mer binding Z-score” value was 2.76.
In the case of AUAAGGA, the “RNAcompete 7-mer binding Z-score” value was 2.08.
With ACACGGC, the “RNAcompete 7-mer binding Z-score” value amounted to -0.191.
Turning to AAACCAA, the “RNAcompete 7-mer binding Z-score” value was determined as -0.548.
Turning to GGUUGUG, the “RNAcompete 7-mer binding Z-score” value is 2.29.
Take CGGACGG: the “RNAcompete 7-mer binding Z-score” value worked out at 1.32.
Regarding AUGGAUG, the “RNAcompete 7-mer binding Z-score” value is 3.28.
With CCUCAUC, the “RNAcompete 7-mer binding Z-score” value is -0.737.
Regarding UAUGGAA, the “RNAcompete 7-mer binding Z-score” value amounted to 1.22.
Regarding GGGAUUG, the “RNAcompete 7-mer binding Z-score” value was 3.5.
As to GGUAGUG, the “RNAcompete 7-mer binding Z-score” value was 2.47.
On to AAGGUAU, for which the “RNAcompete 7-mer binding Z-score” value stood at 2.13.
Turning to GGCUUAG, the “RNAcompete 7-mer binding Z-score” value was 0.527.
Under AUGCGUU stands -0.405; under CAUGGGU, 2.24; under GGUGGCA, 2.02.
Take GGGGUAA: the “RNAcompete 7-mer binding Z-score” value stood at 4.14.
Regarding GCUAACA, the “RNAcompete 7-mer binding Z-score” value came out at -0.399.
For the sequence UGUGGUG, the “RNAcompete 7-mer binding Z-score” value is 1.84.
Regarding GUGGAGU, the “RNAcompete 7-mer binding Z-score” value amounted to 2.67.
Turning to CUGGUGG, the “RNAcompete 7-mer binding Z-score” value was 1.64.
For the sequence UGGAUGC, the “RNAcompete 7-mer binding Z-score” value was 1.17.
For AAGGAAU, the “RNAcompete 7-mer binding Z-score” value is 2.28.
UUUUGAU: the “RNAcompete 7-mer binding Z-score” value came out at -0.629.
GGGAACG: the “RNAcompete 7-mer binding Z-score” value was 3.67.
Under GAAGGAC stands 2.33.
Regarding UUGGGGA, the “RNAcompete 7-mer binding Z-score” value was 2.82.
With UGUUUCU, the “RNAcompete 7-mer binding Z-score” value was -0.418.
With GGAUGAG, the “RNAcompete 7-mer binding Z-score” value came to 3.4.
Under GGGGAGU stands 2.84.
Under CUGCGGA stands 0.199.
Under AGUAGGG stands 4.16.
On to CGUUGAG, for which the “RNAcompete 7-mer binding Z-score” value is -0.0512.
For the sequence CGAAGGU, the “RNAcompete 7-mer binding Z-score” value was 1.5.
As for CUUGGGG, the “RNAcompete 7-mer binding Z-score” value is 1.44.
Under GGGGAAU stands 3.41.
Turning to UAUGCCC, the “RNAcompete 7-mer binding Z-score” value was found to be -0.6.
As to GUUAUUC, the “RNAcompete 7-mer binding Z-score” value is -0.513.
As to CAGGGUA, the “RNAcompete 7-mer binding Z-score” value stood at 2.99.
Regarding GACUAUA, the “RNAcompete 7-mer binding Z-score” value was -0.542.
Under CUAGCUG stands -0.386.
As for UGGAUAG, the “RNAcompete 7-mer binding Z-score” value is 2.48.
With GGAGGUA, the “RNAcompete 7-mer binding Z-score” value was 3.28.
Consider AAGCUGG, for which the “RNAcompete 7-mer binding Z-score” value was 0.904.
On to GUGCUAA, for which the “RNAcompete 7-mer binding Z-score” value amounted to 0.153.
In the case of GGGUUGA, the “RNAcompete 7-mer binding Z-score” value amounted to 3.8.
Regarding AAGAAGG, the “RNAcompete 7-mer binding Z-score” value is 3.54.
With UAAGGGG, the “RNAcompete 7-mer binding Z-score” value is 3.27.
Under AGGGGUA stands 3.69; under CGACAAC, -0.542; under CUGGGUA, 2.13.
Under AGAGUGA stands 0.81; under GAAAGUU, 0.225.
